DENV2 CPE: inhibitors of DENV2 cytopathic effect; DENV2-infected cells, cytopathic effect rescue, plate reader; CPE inhibition, % at 9.99 µM; 1.7% of 350,000 active; AID 651640; in the data active = CPE inhibition above about 20%, passing the limit was not always enough; inconclusive = no clear call, values can overlap the other calls; tested in BHK-21 cells;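 also: 0% = median of neutral control wells and 100% = median of positive control wells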
PglD inh: inhibitors of Campylobacter jejuni PglD acetyltransferase; purified PglD enzyme, DTNB colorimetric CoA detection; inhibition, % at 12.5 µM; 0.098% of 360,000 active; AID 602405; in the data active = inhibition above about 16%, passing the limit was not always enough; inconclusive = no clear call, values can overlap the other calls
N-glyco inh: blocks N-linked glycosylation in D54 reporter cells; AID 588692; 0.23% of 360,000 active; reporter increase, % at 12.5 µM; D54 ERlucT glycosylation luciferase reporter, 24 h; percent of 100 nM tunicamycin response;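 active = mean luciferase reporter signal, scaled so untreated is 0 and the glycosylation-blocking control 100, at or above a set limit in every replicate; inconclusive = mean reaches the limit but not every replicate does; inactive = mean below the limit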;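 also: luciferase carries N-glycosylation sites so blocking glycosylation raises the light; 0% = median of neutral control wells and 100% = median of 100 nM tunicamycin wells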
Rtt109 HAT inh: inhibitors of Candida albicans Rtt109/Vps75 histone acetyltransferase; purified Rtt109/Vps75, ThioGlo CoA-SH fluorescence, 4 h; inhibition, % at 34.9 µM; 0.16% of 330,000 active; AID 540336;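 active = inhibition of at least 50% in every replicate; inconclusive = best replicate reaches 50% inhibition but some replicates fall short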
Target sequence (Q5AAJ8 whole entry, looked up): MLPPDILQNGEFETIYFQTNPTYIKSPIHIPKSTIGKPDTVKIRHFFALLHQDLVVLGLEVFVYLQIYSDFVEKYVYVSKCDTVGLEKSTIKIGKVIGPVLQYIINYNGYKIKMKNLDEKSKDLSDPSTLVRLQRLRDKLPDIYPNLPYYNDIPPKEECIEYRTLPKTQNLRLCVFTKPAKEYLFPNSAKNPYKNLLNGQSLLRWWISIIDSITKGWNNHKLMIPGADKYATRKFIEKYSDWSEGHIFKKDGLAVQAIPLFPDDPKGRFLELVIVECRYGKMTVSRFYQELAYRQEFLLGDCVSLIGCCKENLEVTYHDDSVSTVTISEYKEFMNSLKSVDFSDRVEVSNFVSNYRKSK
Numbers without * were called inactive; ? = inconclusive; . = no result given; ! = a repeat was not active. The full list was thinned out, with hits kept by preference.

SMILES | DENV2 CPE | PglD inh | N-glyco inh | Rtt109 HAT inh
C[C@H]1CN([C@@H](C)CO)C(=O)c2cc(C#CCN(C)C)cnc2O[C@H]1CN(C)Cc1ccccc1 | 5 | -9 | . | .
COCCCN1C(=O)C(CC(=O)NC2CCCCC2)CC(C(=O)N(C(C)C)C(C)C)=C1C (centres undefined) | 27* | 1 | -1 | .
CN1CCN(C(=S)Nc2ccc(Cl)c(Cl)c2)CC1 | 78* | -2 | 1 | -18
CCCCOc1ccc(C(=O)NCCOc2cccc(OC)c2)cc1 | 53* | 7 | -1 | -7
Cc1noc(C)c1S(=O)(=O)Nc1ccc2c(c1)C(=O)N([C@@H](C)CO)C[C@@H](C)[C@H](CN(C)Cc1ccc(C(=O)O)cc1)OCCCC[C@H](C)O2 | 24* | 11 | . | .
C[C@H](CO)N1C[C@H](C)[C@H](CN(C)Cc2ccc(C(F)(F)F)cc2)OCc2ccccc2-c2ccccc2C1=O | -14 | . | . | .
O=C(Nc1cccc(Cl)c1)c1csc([C@@H]2C[C@H](O)[C@@H](CO)O2)n1 | 36* | 3 | 1 | .
C[C@H](CO)N1C[C@H](C)[C@H](CN(C)Cc2ccccc2)OCCCC[C@H](C)Oc2ccc(NC(=O)NC3CCCCC3)cc2C1=O | 29* | -30 | . | .
Cc1noc(C)c1S(=O)(=O)Nc1ccc2c(c1)CC(=O)N([C@@H](C)CO)C[C@@H](C)[C@@H](CN(C)Cc1ccc3c(c1)OCO3)O2 | 3 | 2 | . | .
CCOC(=O)Nc1ccc(N2CCOCC2)c(S(=O)(=O)N2CCOCC2)c1 | 26* | -3 | 3 | -8
C[C@@H]1CN([C@H](C)CO)C(=O)Cc2cc(NS(=O)(=O)c3ccccc3)ccc2O[C@H]1CN(C)Cc1ccc(Oc2ccccc2)cc1 | ? | 1 | . | .
C[C@@H]1CN([C@H](C)CO)C(=O)c2cc(NC(=O)CCC(F)(F)F)ccc2O[C@@H](C)CCCCO[C@@H]1CN(C)Cc1ccc(C(F)(F)F)cc1 | 10 | 1 | . | .
CC1CCN(c2ccc3c(c2)S(=O)(=O)c2cccc(C(=O)NC4CCCCC4)c2C3=O)CC1 | 34* | 2 | -4 | 1
C[C@H](CO)N1C[C@H](C)[C@@H](CN(C)C(=O)NC2CCCCC2)Oc2ccc(NC(=O)C3CC3)cc2C1=O | 56*! | 2 | 1 | 9
Cc1ccc(NC(=S)Nc2cccc3cnccc23)cc1 | 72* | 3 | 3 | .
COc1cc(S(=O)(=O)NCc2ccncc2)c(OC)cc1Br | 28* | 0 | 1 | 8
COc1ccc(-c2cc(C(=O)NCc3ccco3)c3ccccc3n2)cc1OC | 3 | 7 | 2 | 4
CO[C@@H]1CN(C)C(=O)c2cc(NC(C)=O)ccc2OC[C@@H](C)N(CC2CC2)C[C@H]1C | 2 | 4 | . | .
COCC(=O)N(C)C[C@@H]1Oc2ncc(C#CC(C)(C)O)cc2C(=O)N([C@@H](C)CO)C[C@@H]1C | 24* | -1 | . | .
CC=Cc1ccc2n(c1=O)C[C@@H]1[C@@H](CO)[C@H](C(=O)NCCOC)[C@H]2N1Cc1nccs1 (mixture of isomers) | 7 | 19* | . | .
Cc1ccc2c(c1)C(=O)N1[C@H]3c4ccccc4OC[C@@H]3[C@H](c3ccccc3)[C@]1(C)C(=O)N2 | . | -1 | 31* | 1
O=C(C[C@H]1CC[C@@H]2[C@H](COC[C@H](O)CN2CCc2ccccc2)O1)NCc1ccc(Oc2ccccc2)cc1 | -21 | 0 | . | .
C[C@H](NC(=O)c1ccco1)C(=O)Nc1ccc(S(=O)(=O)N2CCCC2)cc1 | . | -4 | -1 | 55*
COCC(=O)Nc1ccc2c(c1)C(=O)N(C)C[C@@H](OC)[C@H](C)CN(Cc1cncnc1)[C@H](C)CO2 | -7 | -2 | . | .
Cc1cc(C)c2c(=O)n(CC(=O)Nc3cccc(Cl)c3C)sc2n1 | ? | -1 | 3 | 150*
SMILES | DENV2 CPE | PglD inh | N-glyco inh | Rtt109 HAT inh
COc1ccc(NC(=O)N(C)C[C@H]2Oc3ncc(-c4ccc(C#N)cc4)cc3C(=O)N([C@@H](C)CO)C[C@H]2C)cc1 | -5 | -2 | . | .
Cn1nc(C(F)(F)F)c(/C=N/OC(=O)c2ccccc2)c1SCc1ccccc1Cl | . | . | 55* | 0
C[C@@H]1CCCCO[C@H](CN(C)Cc2ccccc2)[C@@H](C)CN([C@H](C)CO)C(=O)c2cc(NC(=O)Nc3ccc(F)cc3)ccc2O1 | -5 | -1 | . | .
CC=Cc1ccc2n(c1=O)C[C@H]1[C@H](CO)[C@@H](C(=O)NCC3CC3)[C@@H]2N1Cc1ccccc1OC (mixture of isomers) | 3 | -6 | . | .
C[C@@H]1CN([C@@H](C)CO)C(=O)c2cccc(N(C)C)c2O[C@H]1CN(C)S(C)(=O)=O | -8 | 0 | . | .
COc1cccc(C(=O)N2CCOCC2)c1 | 33* | . | 3 | 1
CCCC[C@@H]1CNC(=O)C(=O)N1CCCCC1CCCCC1 | 42* | . | . | .
Cc1cc(C)n2c(NC3CCCC3)c(-c3cccnc3)nc2n1 | 22* | . | . | .
C[C@H]1CCCCO[C@H](CN(C)Cc2ccccc2)[C@@H](C)CN([C@@H](C)CO)C(=O)c2cc(NC(=O)Nc3ccc(C(F)(F)F)cc3)ccc2O1 | 39* | 1 | . | .
COc1ccc(NC(=O)N(C)C[C@H]2OCCCC[C@H](C)Oc3ccc(NC(=O)c4ccccc4)cc3C(=O)N([C@@H](C)CO)C[C@@H]2C)cc1 | -13 | 0 | . | .
COc1ccc(-c2cnc3c(c2)C(=O)N([C@@H](C)CO)C[C@H](C)[C@@H](CN(C)Cc2ccccc2)O3)cc1 | 48* | 1 | . | .
Cc1ccc(-c2ccc(C3[C@@H]4CN(Cc5cccc(F)c5)C[C@H]3N4)cc2)cc1 (some centres undefined) | -3 | . | . | .
CC(OC(=O)C1CC(=O)N(Cc2ccco2)C1)C(=O)Nc1cccc(C#N)c1 (centres undefined) | 21* | -2 | -1 | 1
O=C(N[C@H]1CC[C@H](CCn2cc(C3(O)CCCC3)nn2)O[C@H]1CO)C1CCOCC1 | 32* | 2 | . | .
C[C@H](CO)N1C[C@H](C)[C@H](CN(C)C(=O)NC2CCCCC2)Oc2ncc(-c3cccc(C(F)(F)F)c3)cc2C1=O | -3 | -3 | . | .
O=C(Cc1ccccc1)NC[C@H]1N[C@H](CO)[C@@H]1c1ccc(-c2ccccc2)cc1 | 4 | . | . | .
Cn1ccc2c(-c3ccc(C(C)(C)C)cc3)cc3c(c21)C1CCC3C1 (centres undefined) | 21* | 6 | 0 | .
COc1ccc(-c2ccccc2)cc1NC(=O)c1cccs1 | 49* | 0 | 1 | 0
O=C(C[C@@H]1C=C[C@@H](NC(=O)CN2CCOCC2)[C@@H](CO)O1)NC1CCC1 | -4 | 8 | . | .
CO[C@H]1CN(C)C(=O)c2ccc(NS(=O)(=O)CC(F)(F)F)cc2OC[C@H](C)N(C)C[C@@H]1C | -4 | . | . | .
Cc1ccc(S(=O)(=O)Nc2ccc3c(c2)CC(=O)N([C@H](C)CO)C[C@H](C)[C@@H](CN(C)C(=O)Nc2ccc4c(c2)OCO4)O3)cc1 | -12 | -1 | . | .
CC[C@H](C)C(=O)O[C@H]1C[C@@H](C)C=C2C=C[C@H](C)[C@H](CC[C@@H]3C[C@@H](O)CC(=O)O3)[C@H]21 | 36*! | 1 | 69*! | 9
COc1ccc(NC(=O)Nc2ccc3c(c2)CC(=O)N([C@@H](C)CO)C[C@@H](C)[C@H](CN(C)S(C)(=O)=O)O3)cc1 | 30* | . | . | .
